Bioassay records from PubChem.
Shown is part of a subset that was picked to be rich in hits.
Pf Dd2 inh – qHTS Primary assay for Inhibitors of Plasmodium falciparum Dd2 growth in vitro. Potency, µM (titrated, usually from 28.9 µM), for inactives: top-dose activity, negative = inhibition, usual class: inhibitors. actives 4.3% (n = 120,000). P. falciparum Dd2 growth, SYBR Green, 72 h; active means well fitted inhibition curve with a large enough effect;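 further: plate controls were DMSO vehicle for no effect and reference drug for full effect; nearly all actives have a fitted effect of over 65% in size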
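Infected erythrocytes (Dd2, 0.3% parasitemia, 2.5% hematocrit final) are added to compound in RPMI-1640/Albumax II medium, grown 72 h at 37C in low oxygen, then lysed with saponin/Triton-X containing SYBR Green and read by fluorescence.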
* hit, by the source's call; i = inactive; [ ] = dose if it differs, or a comment. Potency means the concentration at half of the fitted maximal effect.

SMILES	Pf Dd2 inh
CCNC(=O)N1CCC(Cc2ncc(C)n2C2CC2)C1 (stereo not given)	-6%
CC(=O)Nc1ccc(CC(=O)N2CCc3c(c(-c4nncn4C)nn3C)C2)cc1	-18%
Cc1ccc(CSCC(=O)N2CCN(c3ccc(F)cc3)CC2)cc1	19%
COCCN1CCNc2nc(COc3ccccc3OC(F)(F)F)n(Cc3ccccc3)c2C1=O	i
Cc1cc(C)n2ncc(C(=O)N3CCC(=O)N(CC4CC4)C(C(C)C)C3)c2n1 (stereo not given)	-7%
COc1ccc(NC(=O)CSc2nc(-c3ccccc3)cc(-c3cc(OC)c(OC)c(OC)c3)c2C#N)c(OC)c1	6.3µM*
COc1ccccc1C(=O)Nc1sc(Nc2ccccc2)nc1C(N)=O	40%
Cc1cc2[nH]c(=O)c(=O)[nH]c2cc1S(=O)(=O)N1CCN(c2ccccc2F)CC1	9%
COc1cccc(-c2cn3c(n2)N(C(=O)Cc2ccsc2)CCC3)c1	-2%
CCC(C)NC(=O)C1COC2(CCN(C(=O)c3cccc(OC)c3)CC2)N1C(=O)c1ccccc1C (stereo not given)	-17%
O=C(Nc1cccc(C2OC(=O)N(Cc3ccccc3)C2C(=O)Nc2ccccc2)c1)c1ccco1 (stereo not given)	-5%
FC(F)Oc1ccccc1CN1CCCC(Nc2ccccc2)C1 (stereo not given)	i
COc1ccc(OC)c(NC(=O)Cn2cc(C(=O)c3ccccc3)c3ccccc32)c1	i
Cc1nc(CN2CCOC3(CCN([S+](=O)([O-])c4ccccc4C)CC3)C2=O)cs1	i
CN(Cc1ccc2nonc2c1)C(=O)C1CCN(C(=O)C2CCCC2)CC1	-22%
Cc1cccc(OCCCCn2c(C3CC(=O)N(c4ccccc4Cl)C3)nc3ccccc32)c1 (stereo not given)	3.2µM*
CCC(=O)Nc1ccc(C2(C(=O)N3CCN(c4ccccc4)CC3)CCC2)cc1	-20%
CN(C(=O)c1ccc2oc(CCc3ccccc3)nc2c1)C1CCOC1 (stereo not given)	-4%
O=C(c1ccc(Cl)cc1)N1C[C@@H](F)[C@@H](OCc2nc3ccccc3[nH]2)C1	i
CC1CCCCN1CCNC(=O)c1ccc(Cn2c(SCc3ccccc3)nc3cccnc32)cc1 (stereo not given)	5.6µM*
Cc1nc(-c2ccccc2)n(Cc2cc(=O)n3ccccc3n2)c(=O)c1CCO	-15%
COc1ccc(N2CCN(Cc3nc(-c4ccc(C)cc4)no3)CC2)cc1	i
CC(C)CC(=O)NC[C@@H]1C[C@H](F)CN1C(=O)CCCc1cccs1	-17%
O=S(=O)(Cc1ccccc1)N1CCC(N2CC(OCC3CC3)C23CCOCC3)CC1 (stereo not given)	i
COc1ccc(-c2ccc3c(c2)C(=O)N2CC[C@H](NC(=O)CSC)C[C@H]2C(=O)N3)cc1	i
SMILES	Pf Dd2 inh
CC(=O)N1CCC(NC[C@H]2COCc3nc4ccccc4n32)CC1	7%[44.1 µM]
COc1cccc(CC(=O)N2CCC3(CC2)OC(=O)N(Cc2ccccc2F)C3(C)c2ccccc2)c1 (stereo not given)	-26%
CCc1cccc(NC(=O)Nc2csc3c2CCCC3)c1	10µM*
O=C(C[C@@H]1CCNC[C@@H]1Cc1cc(CSc2ccccc2)on1)NCCN1CCOCC1	-20%
CCC(=O)N1CCc2c(C(=O)NCc3cc(C)ccc3C)cccc21	11µM*
O=C(CC1CCCN(c2cnn(CC3CC3)c(=O)c2)C1)NCCc1c[nH]c2ccccc12 (stereo not given)	-16%
COCCN1CCNc2nc(CNc3ccon3)n(Cc3ccccc3)c2C1=O	11µM*
CC(C)CNC(=O)N1CC(c2noc(C3CCCN3CC3CC3)n2)C1 (stereo not given)	i
COC(=O)CNC(=O)C1CN(c2cccc(OC)c2)C(=O)N1 (stereo not given)	13%[44.1 µM]
C=CCNC(=O)[C@@H]1CCCN1[C@@H](C(=O)NC)c1ccccc1OC	i
N#Cc1cccc(C(=O)N2C[C@@H](Oc3ccccc3)C[C@H]2C(=O)N2CCOCC2)c1	-9%
COc1ccc(NC(=O)c2sc3nc(C(F)(F)F)cc(C)c3c2N)cc1OC	-9%
Cc1cccc(C(=O)N2CCCN(Cc3ccncc3)C(c3ccccc3)CC(=O)NCC2)c1 (stereo not given)	2.2µM*
COCC(=O)NC[C@@H]1C=C(C)[C@H](Cc2nnc(-c3cncn3C)o2)C[C@H]1C(C)C	i
O=C(c1ccccc1F)N1CCC(O)(c2csc(CN3CCc4ccccc4C3)n2)CC1	3.2µM*
COc1cccc2c1OCC(C(=O)N1CCC(Cn3cc(C)cn3)CC1)C2 (stereo not given)	-12%
CCc1cccc2c(C(CC(=O)N3CCCC3)c3cccc(Cl)c3)c[nH]c12 (stereo not given)	-3%
COc1ccccc1C(=O)N1CCC2(C1)C(=O)N(C)c1ccccc12 (stereo not given)	i
COC[C@H]1CCCN1Cc1cn(Cc2ccccc2)nc1-c1cc2ccccc2o1	7.9µM*
COc1ccc(Cl)cc1NC(=O)CCC1CCCN(C(=O)CCCN2CCCC2=O)C1 (stereo not given)	i
CC(C)c1nnc(C2CN(C(=O)CCC3CCCCC3)CC23CCOCC3)o1 (stereo not given)	-23%
CCNC(=O)[C@@H]1C[C@H](N)CN1S(=O)(=O)c1cnn(CC)c1C	-9%
Cc1ccc(SCC(=O)Nc2ccc3oc(-c4cccc(C)c4)nc3c2)cc1	-4%
CN(C)[C@@H]1CNCC[C@@H]1CO	27%
Cc1ccccc1Nc1c2c(nc3nncn13)CCC2	-10%
SMILES	Pf Dd2 inh
Cc1ccc(-c2nc3ccccn3c2Nc2ccc3c(c2)OCCO3)s1	i
O=C(NCCc1ccccc1)C1CCCN(C2CCN(Cc3ccccc3F)CC2)C1 (stereo not given)	i
C[C@H](C(=O)N1CCCC1)C1CC[C@@]2(C)Cc3sc(CS(=O)(=O)C(C)(C)C)nc3[C@@H](C)[C@@H]2[C@H]1O (stereo not given in full)	-20%
COc1ccccc1-c1nc(C(=O)NCc2ccc3c(c2)OCO3)n2ccncc12	13µM*
O=C(NCc1ccncc1)c1cc(C2CC2)nc2c1c(C1CCCN1)nn2-c1ccccc1 (stereo not given)	8.9µM*
CCNC(=O)[C@@H]1C[C@@H](NC(=O)Cn2nc(C)cc2N)CN1C1CCOCC1	1%
CC(=O)N1CC2(Cc3ccccc31)CN([S+](=O)([O-])c1ccc(C)cc1)C2	-17%
COc1ccc(C(=O)N2CCC(c3nc4ccccc4s3)CC2)cc1Cl	94%
COc1ccc(CN2CCc3oc(C)c(C(=O)N4CCOCC4)c3C2)cc1	i
Cc1ccc(C2Cn3nnc(-c4noc(CCc5ccccc5)n4)c3CO2)cc1 (stereo not given)	7%
COc1ccccc1-c1cc(-c2ccc(=O)[nH]c2)c2cncn2c1	15%[44.1 µM]
CC(C)n1cnnc1CC1CCCN(S(=O)(=O)c2ccc3c(c2)C(C)(C)C(=O)N3)C1 (stereo not given)	-19%
CN1CCN(C(=O)c2ccc3c(c2)N(Cc2ccc(F)cc2)C(=O)c2ccccc2S3=O)CC1 (stereo not given)	4µM*
COCC(=O)N[C@@H]1CN(C(=O)NCc2ccccc2)CC[C@@H]1c1nc(C)no1	i[5.79 µM]
CCOc1ccccc1NC(=O)Cn1c(=O)ccc2cc(S(=O)(=O)N3CCC(C)CC3)ccc21	13µM*
CN1CCC(Cn2ccc3c(N4CCOCC4)nc(-c4ccc5cn[nH]c5c4)cc32)CC1	3.5µM*
COc1cccc(CNC(=O)CCC2CCN(C(=O)c3ccccc3)CC2)c1	-12%
C[C@@H](NC(=O)Cc1ccccc1)c1c(-c2ccc(F)cc2)noc1C(=O)O	i
COc1ccc(NC(=O)[C@@H]2COCC(=O)N2Cc2ccccc2)cc1	i
CC(C)NC(=O)N1CCN(C(=O)c2cccs2)[C@H](C(=O)N[C@@H](Cc2cccnc2)C(N)=O)C1	3%
